These results are taken from ChEMBL document CHEMBL3988442, “University of Dundee, Small-Polar-MMV Screening Library” (2021).

The structures appear in SMILES notation. Hit rate of the full screen: of about 38,000 compounds, about 1,200 (3.2%) showed an effect of 50% or more. The median lay at about -58%. Only a selection was taken, and strong results are over-represented in it overall.

The experiment concerns Plasmodium falciparum. Description: Calibr Malaria Delayed Death Assay SOP. Also noted: scale not given: in the data most compounds retested in dose-response had high values. The conditions noted are these: concentration 4.99e-06 (unit not given; other assays of the set use mol/L). In kind it is functional, organism-based.
With `CCOC1CC2(CCN(CCO)CC2)c2ccc(C)cc21` (centres undefined), the “Percent Effect” value is recorded as 16.18%.
On to `Cc1csc([C@H]2C[C@H]3CN(Cc4cc(C)on4)CC[C@@H]3O2)n1.O=C(O)C(F)(F)F`, for which the “Percent Effect” value was -119%.
The value for `CCc1nnc(SCc2cc(=O)n3c4c(sc3n2)CCCC4)[nH]1` was -134.4%; that for `CCC(CO)N(Cc1ccc(C(=O)O)cc1)Cc1ccsc1` (centres undefined) was -80.76%.
The same measure for `Fc1ccc(OCCCNC2=NCCCN2)cc1.I`: 2.763%; for `CCN(CC)c1ccc(-c2ccc(C)c(S(N)(=O)=O)c2)nn1`: -97.64%.
In the case of `CC(C)NC(=O)N1CCCC2(CC(C(=O)Nc3ccccc3)=NO2)C1` (centres undefined), the “Percent Effect” value was -67.17%.
On to `Cc1nc(C)n(CC2CN(CCCOc3ccccc3)CCO2)n1` (centres undefined), for which the “Percent Effect” value is on record as -31.23%.
In the case of `COc1ccc(CNCC2CCN(CCO)CC2)cc1F`, the “Percent Effect” value is listed as 57.05%.
Take `O=C1CCCN1CCC1CCN(C2CCCNC2)CC1` (centres undefined): the “Percent Effect” value is given as -108.9%.
`CC(C)c1nc(N2CC(N3CCCCC3C)C2)c2cnn(C)c2n1` (centres undefined): the “Percent Effect” value is recorded as -59.85%.
For `Cc1cncc(C2CCCN(C(=O)c3cn(C)nc3C)C2)n1` (centres undefined), the “Percent Effect” value is given as -35.12%.
With `NC(=O)C(NC(=O)COC1CCCC1)c1ccccc1` (centres undefined), the “Percent Effect” value was -14.18%.
The same measure for `CNS(=O)(=O)c1cccc(C(C)NCc2ccncc2)c1` (centres undefined): -55.25%.
With `O=S(=O)(NCC(c1ccsc1)N1CCCCCC1)c1cccs1` (centres undefined), the “Percent Effect” value is recorded as 84.95%.
For `CN1CCN(Cc2c(-c3ccco3)[nH]c3ncccc23)CC1`, the “Percent Effect” value was -17.66%.
The value for `COc1ncccc1CNC(=O)C1=NN(c2ccccc2)C(=O)CN1` was -51.2%; that for `CN(CCO)Cc1cc(Cl)ccc1OCC(O)CN1CCCCCC1` (centres undefined) was 81.18%.
The same measure for `CNS(=O)(=O)c1cccc(C(C)NCc2ccccc2OC)c1` (centres undefined): 86.21%; for `COCCO[C@H]1CCN(Cc2ccoc2)[C@H]1Cc1cccnc1`: -10.51%.
The value for `CC(NCCc1nccn1Cc1ccccc1)c1ccsc1` (centres undefined) was 82.98%; that for `CNS(=O)(=O)c1cccc(C(C)NCc2ccccc2)c1` (centres undefined) was 57.8%; that for `CN1CCN(S(=O)(=O)NCC2COc3ccccc3C2)CC1` (centres undefined) was -15.69%.
Consider `O=C(Nc1cnccn1)[C@H]1CC[C@@H]2[C@@H](CCN2Cc2ccccn2)O1.O=C(O)C(F)(F)F`, for which the “Percent Effect” value was -97.13%.
In the case of `CN(CC1CC1)C(=O)CN(Cc1cccc(O)c1)C1CCC(O)CC1` (centres undefined), the “Percent Effect” value came out at -102.5%.
As for `CCc1ccc(CN2CCC3(CC2)CN(c2cnn(C)c2)C(=O)CO3)o1.O=C(O)C(F)(F)F.O=C(O)C(F)(F)F`, the “Percent Effect” value worked out at -59.96%.
Take `O=C1NCc2ccc(NC(=O)C3CCCN3c3nccs3)cc21` (centres undefined): the “Percent Effect” value is -60.91%.
In the case of `O=C(NCCc1cccc(Cl)c1)C1CCOCC1`, the “Percent Effect” value is given as -133.6%.
`COc1ccccc1NCC(=O)NCc1scnc1C`: the “Percent Effect” value is given as -101.9%.
The value for `OC(CNc1ccncn1)CN1CCCCCC1` (centres undefined) was -2.039%.
As to `COc1ccc(-c2cc(C3(O)CCOC(C)(C)C3)on2)cc1` (centres undefined), the “Percent Effect” value came out at -20.9%.
In the case of `COCCO[C@H]1CCN(Cc2cccnc2)[C@H]1Cc1cccnc1.O=C(O)C(F)(F)F.O=C(O)C(F)(F)F.O=C(O)C(F)(F)F`, the “Percent Effect” value was 3.1%.
`Cc1nc(C)c(C(=O)N2CCN(CCOc3ccccc3C)CC2)o1`: the “Percent Effect” value is on record as -41.56%.
On to `O=C(NCCc1ccccn1)C1=NN(c2ccccc2)C(=O)CN1`, for which the “Percent Effect” value is -38.96%.
Take `CCOc1ccc(CN2CCNC(C(=O)NC3CC3)C2)cc1CO` (centres undefined): the “Percent Effect” value is listed as -11.99%.
Regarding `CC(Nc1ccc(Br)cc1)c1nc(C2CC2)no1` (centres undefined), the “Percent Effect” value is listed as -70.57%.
For `COCCN1C[C@H]2[C@@H](C1)N(Cc1cnn(C)c1)CC[C@H]2OC.O=C(O)C(F)(F)F.O=C(O)C(F)(F)F`, the “Percent Effect” value is -59.33%.
With `COc1c(CNC2(c3ccc(Cl)cc3)CCC2)c(C)nn1C`, the “Percent Effect” value is 58.68%.
As for `CN(Cc1ccco1)[C@@H]1CN(Cc2cccnc2)[C@@H]2CCCO[C@H]12.O=C(O)C(F)(F)F.O=C(O)C(F)(F)F.O=C(O)C(F)(F)F`, the “Percent Effect” value is recorded as -47.89%.
Turning to `CN(C)C(=O)CCS(=O)(=O)Cc1cc(Cl)c2c(c1)OCO2`, the “Percent Effect” value is given as -99.04%.
On to `O=C(NCc1cc2n(n1)CCCNC2)C1(c2ccc(Cl)cc2)CCC1`, for which the “Percent Effect” value is given as -15.95%.
The value for `Cc1noc(CN2CCCC(Cn3nc(C)nc3C)C2)n1` (centres undefined) was -86.57%.
With `O=C(O)C(F)(F)F.O=C(O)C(F)(F)F.c1cnc(N2CCC3(CCN(CC4CCOCC4)CC3)C2)nc1`, the “Percent Effect” value is recorded as -33.73%.
Turning to `COCCN(C)C(=O)Cn1cccc(OC)c1=O`, the “Percent Effect” value is reported as -122.8%.
Regarding `CCc1ccc2nc(C)cc(C(=O)N[C@@H]3CNC[C@H]3O)c2c1`, the “Percent Effect” value is on record as -23.23%.
Consider `Cl.Cn1ncc2c1CCCC2NCc1cccc(F)c1` (centres undefined), for which the “Percent Effect” value is given as 10.36%.
Consider `O=C1CCCCCN1Cc1cccc(OC(F)F)c1`, for which the “Percent Effect” value is reported as -103.2%.
As to `O=C(NCCc1ccccn1)[C@@H]1CC[C@@H]2[C@@H](CCN2Cc2ccoc2)O1.O=C(O)C(F)(F)F.O=C(O)C(F)(F)F`, the “Percent Effect” value was -61.1%.
For the compound `O=C(CSc1nnc2n1N=CN(c1ccccc1)C2)c1ccccc1`, the “Percent Effect” value is -130.4%.
With `Cc1ccc(O)c(CNc2cccc(CN3CCSCC3)c2)n1`, the “Percent Effect” value is recorded as -16.46%.
The value for `OC(CN1CCN(CC2CCCCC2)CC1)c1ccccc1` (centres undefined) was 2.939%.
In the case of `Cc1ccc2cccc(S(=O)(=O)N(C)CC3CCN(C)CC3)c2n1`, the “Percent Effect” value was 56.89%.
In the case of `CC1CCCCN1CCNC(=O)c1ccn(-c2ccc(F)cc2)n1` (centres undefined), the “Percent Effect” value is given as 33.02%.
For `CCc1cc(C(C)Nc2nc(-c3cccnc3)nc3c2CNC3)on1` (centres undefined), the “Percent Effect” value is given as -34.82%.
The same measure for `COCCSCC(=O)NCc1ccc(N(C)C)cc1`: -84.72%; for `CCC1CN(C(=O)c2ccc(O)c(C)c2)CCN1C(C)C` (centres undefined): -125.9%.
With `Cc1nonc1C1CCCN1Cc1ccc(C(=O)Nc2nccs2)cc1` (centres undefined), the “Percent Effect” value is -15.94%.
In the case of `N#Cc1cc(Br)ccc1NC1CCN(CC(N)=O)CC1`, the “Percent Effect” value came out at 19.71%.
On to `CCC[C@H]1CN(S(=O)(=O)c2cc(C)ccc2F)C[C@@H]1N`, for which the “Percent Effect” value is recorded as 52.25%.
Take `Cl.OC(CNCc1ccccc1C(F)(F)F)c1ccccc1` (centres undefined): the “Percent Effect” value was 81.89%.
Regarding `O=C(c1ccc(Cn2cccc2)cc1)N1CCN(CCO)CC1`, the “Percent Effect” value amounted to -124.1%.
In the case of `CCC[C@@H]1CN(C(=O)c2ccccc2-c2ncc[nH]2)C[C@H]1N(C)C`, the “Percent Effect” value is -89.87%.
With `CC1CCN(C(=O)c2ccc(N(C)Cc3cnn(C)c3)nc2)CC1`, the “Percent Effect” value is on record as -165.6%.
On to `Fc1cnc(N2CCCC3(CN(Cc4cccs4)CCO3)C2)nc1.O=C(O)C(F)(F)F` (centres undefined), for which the “Percent Effect” value is given as -85.22%.
For the compound `COC(=O)C(C)(C)NC(=O)c1cnc(Cc2ccc(F)cc2)s1`, the “Percent Effect” value is 74.7%.
Take `CC(=O)NCCC(=O)NCC1(c2c(F)cccc2F)CCCC1`: the “Percent Effect” value is -84.52%.
With `Cc1ccc(-n2cnnn2)cc1NCC(=O)Nc1cc(F)ccc1F`, the “Percent Effect” value was 71.46%.
As for `Cc1ccc(OCCNC(=O)C2CCOCC2)c(C)c1`, the “Percent Effect” value is given as -53.04%.
Turning to `CN(C)[C@H]1CCCCN(C(=O)COCc2nc3cc(F)ccc3[nH]2)C1`, the “Percent Effect” value is recorded as -11.74%.
Turning to `O=C(CCC(=O)NCc1cccc(Br)c1)NCCN1CCCC1`, the “Percent Effect” value came out at -111.7%.
Consider `NC(=O)C1CCN(CCCNC(=O)Nc2nccs2)CC1`, for which the “Percent Effect” value is recorded as -52.35%.
Turning to `CN(C)c1cc(C(=O)NCc2cccnc2-n2cncn2)ccn1`, the “Percent Effect” value was -24.53%.
On to `Cc1oc(-c2nc(C#N)c(N(C)C)o2)cc1S(=O)(=O)N1CCCCCC1`, for which the “Percent Effect” value is reported as -117.8%.
On to `O=C(CCOc1cccc(F)c1)N1CCCC1Cn1cccn1` (centres undefined), for which the “Percent Effect” value is listed as -132.8%.
On to `CCCc1ccc(CN2CCC3(CC2)CNC(=O)C3)o1`, for which the “Percent Effect” value is recorded as 20.41%.
As to `O=C1N(Cc2cccc(F)c2F)CCCC1(O)CNCC1CCCCC1` (centres undefined), the “Percent Effect” value is 73.31%.
Consider `CC1CN(CC(=O)NC2CCCC2)CCN1c1ccc2nncn2n1` (centres undefined), for which the “Percent Effect” value is listed as -5%.
Take `Cc1cc(SCC(N)=O)nc(-c2ccc(F)cc2)n1`: the “Percent Effect” value was 0.2782%.
For the compound `Cc1cccc(NC(=O)C(C)Oc2ccc3c(c2)OCO3)n1` (centres undefined), the “Percent Effect” value is given as -110.7%.
Consider `COCC(=O)N1C[C@H](N(C)Cc2cncnc2)[C@H]2OCCC[C@H]21`, for which the “Percent Effect” value is recorded as -24%.
As to `Clc1cccc(N2CCC(NCc3cc[nH]n3)C2)c1` (centres undefined), the “Percent Effect” value is listed as -43.41%.
For `COC1CN(C(=O)Cc2cccs2)CCC(=O)N(C)c2ccccc21` (centres undefined), the “Percent Effect” value is -19.51%.
Regarding `CN(C)C(=O)CN1CCC2(COCc3cnc(N4CCOCC4)nc32)C1.O=C(O)C(F)(F)F` (centres undefined), the “Percent Effect” value is on record as 13%.
In the case of `CCNC(=O)[C@@H]1C[C@H](N)CN1c1cc(C(F)(F)F)nc(N(C)C)n1`, the “Percent Effect” value was 19.6%.
As to `Cc1n[nH]c(C)c1-c1cc(-c2ccc[nH]2)nc(N)c1C#N`, the “Percent Effect” value is listed as -191.7%.
The value for `COc1ccc(C)cc1CN1CCN(Cc2nccn2C)CC1` was -87.98%; that for `CC(c1ccc(Cl)cc1)N1CCN(CCS(C)(=O)=O)CC1` (centres undefined) was -44.52%; that for `CC(C)n1cnnc1CN(C)C(=O)C1CCCN(C2CCN(C)CC2)C1` (centres undefined) was -93.39%.
The value for `COc1ccc(C[C@H]2CN(Cc3ccoc3)CC[C@H]2OC)cc1.O=C(O)C(F)(F)F` was 74.09%; that for `CC(C)C(=O)N1CCN(Cc2csc(-c3ncccn3)n2)CC1` was -79.45%; that for `CCC1CN(Cc2c(O)ccc3oc4c(c23)CCCC4)CCO1` (centres undefined) was 59.59%.
The value for `O=C(O)C(F)(F)F.O=C(O)C(F)(F)F.c1cc2nc(C3CCN(CC4CC4)CC3)nn2cc1N1CCCC1` was -27.34%.
Regarding `Cc1ccc(CNC(=O)CN2CCN(CCO)CC2)s1`, the “Percent Effect” value is given as -40.21%.
For the compound `Cc1ccc2c(c1)N(C(=O)c1c[nH]c(C)cc1=O)CC(C)O2` (centres undefined), the “Percent Effect” value is on record as -44.94%.
Turning to `CC(C)(C)c1ccc(C2(C(=O)NCCCS(C)(=O)=O)CC2)cc1`, the “Percent Effect” value is -66.39%.
For the compound `CNc1cc(-c2cccc(CN)c2)c2cc[nH]c2n1`, the “Percent Effect” value is recorded as -44.1%.
The value for `CC(C1CCN(Cc2ccc(N(C)C)nc2)CC1)N1CCOCC1` (centres undefined) was -9.646%; that for `Cc1ccc(CN(CCCO)Cc2nc3ccccc3[nH]2)s1` was -85.6%; that for `Cc1ccc(-c2cc(C(=O)NCCCc3csc(N)n3)[nH]n2)o1` was 18.73%.
